# GALK inhibitor: blocks human galactokinase activity; Purified GALK, Kinase-Glo residual ATP luminescence; Potency, µM (titrated, usually from 57.5 µM), inactives show at the top dose activity change, negative = inhibition, actives largely listed as inhibitors; 270,000 tested, 0.007% active; AID 1868; note: potency is the fitted concentration of half-maximal effect
# Target sequence (P51570 whole entry, looked up): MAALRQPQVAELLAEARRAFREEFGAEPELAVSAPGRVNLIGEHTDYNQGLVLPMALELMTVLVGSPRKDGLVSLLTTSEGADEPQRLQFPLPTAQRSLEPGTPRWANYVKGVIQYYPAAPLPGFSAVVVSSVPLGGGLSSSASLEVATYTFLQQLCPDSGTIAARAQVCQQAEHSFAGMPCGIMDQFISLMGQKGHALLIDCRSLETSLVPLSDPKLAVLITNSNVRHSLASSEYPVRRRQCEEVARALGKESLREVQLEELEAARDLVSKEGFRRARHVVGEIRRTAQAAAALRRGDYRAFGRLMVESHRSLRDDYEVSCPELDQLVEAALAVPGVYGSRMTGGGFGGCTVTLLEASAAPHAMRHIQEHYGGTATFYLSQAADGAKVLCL
#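 The enzyme phosphorylates galactose (100 uM) using ATP (35 uM); inhibition is detected as higher residual ATP, quantified by bioluminescence after 1 h reaction at room temperature, pH 8.0.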
# rTrxR1 inhibitor: inhibitors of rat thioredoxin reductase 1 | O89049 | recombinant rTrxR1, NADPH fluorescence consumption, selenite substrate | Potency, µM (top dose mostly 114 µM), for inactives: at the highest dose activity change, negative = inhibition, most hits filed as inhibitors | 390,000 tested, 1% active | AID 588453; note: potency is the fitted concentration of half-maximal effect; nearly all actives have a fitted effect of over 65% in size
#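 Rat TrxR1 (90 nM in the dispensed reagent) was pre-reduced with 400 uM NADPH for 5 min at room temperature, then incubated with compound for 15 min. After 400 uM selenite was added, NADPH fluorescence (Ex 340/Em 450 nm) was followed for 8 min.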
# Giardia kill: Giardia lamblia killing. Giardia lamblia trophozoite viability. activity change, % at 7.66 µM, hits read low. 340,000 tested, 0.15% active; in the data active = activity change below about -80%; inconclusive = between about -30% and that limit;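 note: parasites exposed to compound for two days anaerobically before the ATP read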
#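 Anaerobic 48 hrs incubation at 37 deg C of 100 trophozoites/well with test compounds; ATPLite 1-Step luminescence, 15-30 min RT, reports cellular ATP as viability.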
# TrxR1 substrate: is turned over as a substrate by rat TrxR1. O89049. purified TrxR1 substrate turnover, NADPH consumption readout. 390,000 tested, 0.01% active. AID 588456. Potency, µM (highest dose often 114 µM), for the others: at the top dose activity change, negative = substrate turnover; note: potency is the fitted concentration of half-maximal effect; nearly all actives have a fitted effect of over 50% in size
#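 Rat TrxR1, dispensed at 90 nM, was prereduced with 400 uM NADPH (final) for 5 min at ~22 deg C, then incubated with compound 15 min before 400 uM selenite. A first-read NADPH fluorescence drop versus no-compound background flagged substrates.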
# GCN5L2 inh: GCN5L2 (KAT2A) acetyltransferase inhibition; Potency, µM (series often up to 58.9 µM), without a hit: at the highest dose activity change, negative = inhibition, most hits filed as inhibitors; GCN5L2 HAT assay, ThioGlo1 CoA-SH fluorescence; 390,000 tested, 0.21% active; note: potency is the fitted concentration of half-maximal effect
#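 GCN5L2 (20 nM) in 50mM HEPES pH 7.5, 0.1mM EDTA, 0.01% Tween-20 preincubated 15 min with compounds at room temperature. Reaction started with H3(1-25) 75uM, acetyl-CoA 70uM, ThioGlo1 50uM; CoA-thiol fluorescence (Ex340/Em540) read at 0 and 20 min.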
# Pin1 inh: inhibitors of human Pin1; Pin1 FP peptide displacement, HiFluor488, 10 min; Potency, µM (highest dose often 115 µM), for the others: at the highest dose activity, negative = inhibition, hits mostly inhibitors; AID 504891; 390,000 tested, 0.009% active; active = well fitted inhibition curve with a large enough effect in the polarisation, with a control signal flat, not every such curve was filed as active; inconclusive = small, poorly fitted or top-dose-only effect, or effect the other way, or a change in a side signal; inactive = no such curve, though single readings can be large or run the other way; the % refers to the polarisation; note: potency is the fitted concentration of half-maximal effect
# Target sequence (Q13526 whole entry, looked up): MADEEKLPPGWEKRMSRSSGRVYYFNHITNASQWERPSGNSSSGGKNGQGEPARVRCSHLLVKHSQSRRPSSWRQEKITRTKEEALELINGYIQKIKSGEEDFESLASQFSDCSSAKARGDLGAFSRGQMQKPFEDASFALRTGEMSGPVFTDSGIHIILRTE
# An asterisk follows results filed as active; ? = inconclusive; . = no result given; [ ] = another dose, or the depositor's remark. Shown are actives, neighbours in structure and some others; about 1.3% of the full set was active somewhere. Unless noted, calls come from the whole dose curve; as a rule, active = well fitted curve in the direction sought with a large enough effect; inconclusive = small, poorly fitted or top-dose-only effect, or another doubt; inactive = no such curve, though single readings can be large; an effect the other way counts as inactive or inconclusive. % is set by controls: 0 for no effect and ±100 for the full control effect.
SMILES,GALK inhibitor,rTrxR1 inhibitor,Giardia kill,TrxR1 substrate,GCN5L2 inh,Pin1 inh
O=C(N/N=C/c1ccc([N+](=O)[O-])o1)c1sc2ccccc2c1Cl,-8%,79µM*,-95*,5%,-20%,?
CCCc1cc(Nc2c(C)n(C)n(-c3ccccc3)c2=O)n2c(nc3ccccc32)c1C#N,3%,?,6,-3%,-6%,8%
COc1ccc(Cl)cc1S(=O)(=O)NC(C)C(=O)NCCN1CCOCC1 (stereo not given),.,2%,-4,-5%,.,?
Cc1ccc(S(=O)(=O)/N=C(/NC(=S)Nc2cccc(C)c2)c2ccccc2)cc1,0%,?,-2,-2%,-6%,0%
CCC1CN(C(=O)Nc2cc(C)ccc2OC)c2cc(Cl)ccc2O1 (stereo not given),.,17%,.,5%,-19%,-9%
O=C(CCN1CCC(c2cccs2)=N1)c1cccs1,.,22µM*,3,0%,-3%,44%
CNC(=O)c1cnn2c(C)cc(C)nc12,.,.,.,.,.,0%
COc1cc(OC)c(/C=C/c2c3ccccc3cc[n+]2C)c(OC)c1,.,2%,.,-8%,.,.
COc1ccccc1CN(C)C(=O)c1ccc2c(c1)NC(=O)CS2,-4%,-1%,6,3%,-5%,-4%
Cc1ccc(C(=O)N2C(=S)C(c3ccc(F)cc3)=NC23CCN(C)CC3)cc1,-3%,20µM*,-12,-10%,-1%,2%
O=C(/C=C/c1ccccc1)c1ccc2c(c1)OCCCCO2,-7%,-7%,-15,-2%,-12%,-1%
COc1ccc(C(=O)Nc2sc3c(c2C#N)CCN(C(C)=O)C3)cc1,1%,?,-3,0%,-9%,7%
O=C(CN(Cc1ccccc1)S(=O)(=O)c1ccc(F)cc1)NCCC1=CCCCC1,0%,1%,3,-3%,0.79µM*,4%
C(C#CCCCCCCCCC[n+]1ccccc1)#CCCCCCCCCC[n+]1ccccc1,11%,56µM*,-3,0%,-1%,-1%
COC(=O)c1ccc(NC(=O)c2nc(S(=O)(=O)Cc3ccccc3F)ncc2Cl)cc1,.,8.9µM*,.,-1%,.,.
O=C1/C(=C/c2ccncc2)SC(=S)N1Nc1ccccc1,-7%,4.5µM*,4,-7%[57.1 µM],-16%,9%
COC(CN(C)C(C(=O)NC1CCCCC1)c1ccccc1)OC (stereo not given),-1%,20%[57.1 µM],2,6%,-8%,-4%
CC1CCC(NC(=O)COC(=O)c2ccc3ncsc3c2)CC1 (stereo not given),.,20%,-2,7%,-1%,-6%
N#CCCN(C(=O)CCl)c1cccc(Cl)c1,-1%,8.9µM*,-5,7%,-5%,-5%
Cc1ccc(C2CC(c3cccs3)=NN2C(=O)CCl)cc1 (stereo not given),3%,13µM*,-4,4%,-21%,?
O=S(=O)(NC(=S)NC1CCCCC1)c1cccs1,0%,?,0,12%[57.1 µM],24%,-5%
O=C(Nc1ccc(OC(F)F)cc1)c1ncc(Cl)c(Cl)c1Cl,0%,24%[57.1 µM],12,-2%[57.1 µM],5%,5%
COc1ccc(OCC2c3cc(OC)c(OC)cc3CCN2C(=O)COc2ccc(Cl)cc2Cl)cc1 (stereo not given),.,11%[57.1 µM],.,-2%[57.1 µM],1%,41%
CC1C/C(=C/c2ccccn2)C(=O)/C(=C/c2ccccn2)C1 (stereo not given),-2%,?,-15,5%[57.1 µM],2%,-5%
CC(=O)Nc1ccc(C2CC(c3ccc(Cl)cc3)=NN2c2ccccc2)cc1 (stereo not given),3%,-14%,-2,230%,32µM*,-6%
SMILES,GALK inhibitor,rTrxR1 inhibitor,Giardia kill,TrxR1 substrate,GCN5L2 inh,Pin1 inh
COC(=O)C1CCN(c2cc(=O)n(-c3ccc(OC)cc3)c(=O)[nH]2)CC1,2%,28µM*,8,6%[57.1 µM],-4%,27%
O=c1c2c([N+](=O)[O-])cc([N+](=O)[O-])cc2sn1-c1ccc(Br)cc1,0%,-28%,-26,-19%,7.1µM*,-18%
Cc1cc(C)cc(NC(=O)CSc2nc3ccccc3nc2N2CCCCC2)c1,.,17%[57.1 µM],11,-1%[57.1 µM],35µM*,41%
Cc1c(N2C(=O)CS/C2=N\N=C\c2ccc(Br)cc2)c(=O)n(-c2ccccc2)n1C,-5%,-8%,-17,-7%,1.6µM*,-1%
CC1CCCC(NC(=O)NC(=O)CCl)C1C (stereo not given),0%,7.9µM*,-9,0%,-5%,-3%
Nc1nc(N)c2[nH]cnc2n1,.,12%,-10,10%,.,-12%
COc1ccc(N2C(=O)CC(NCCNc3ccc([N+](=O)[O-])cn3)C2=O)cc1 (stereo not given),1%,14µM*,-2,-6%,-9%,3%
Cc1nnc(NC(=O)c2sc3ccccc3c2Cl)s1,0%,-13%,-84*,-9%,-8%,43%
CCCCS(=O)(=O)c1oc(-c2cccs2)nc1S(=O)(=O)c1ccc(F)cc1,.,0.71µM*,.,12%,-12%,24%
O=[S+]([O-])(c1ccc2c(c1)OCCO2)N1CCN([S+](=O)([O-])c2ccc(F)cc2Cl)CC1,.,.,.,.,.,1%
O=C(CCNc1ccc(Cc2ccncc2)cc1)c1ccc([N+](=O)[O-])cc1,-2%,16µM*,-11,-22%[57.1 µM],-9%,7%
COc1ccc(NC(=O)CCCS(=O)(=O)c2nc(-c3ccc(OC)c(OC)c3)cc(C(F)(F)F)n2)cc1OC,.,25µM*,-8,-5%,-9%,?
CCOC(=O)c1ccc(-c2ccc3ncnc(NCc4cccs4)c3c2)o1,.,.,.,.,.,33%
COc1ccc(C#Cc2c(-c3ccccc3)n(C)c3ccccc23)cc1,.,?,7,22%[57.1 µM],-14%,?
Cc1ccc(-c2nc3ccccc3nc2-c2ccccc2)cc1,5%,24%,-5,23%,-5%,-1%
CC[C@H]1[C@@H]2C=C[C@@H]3[C@H]4C/C=C\C(=O)NCCC[C@@H]5NC(=O)C(=C5O)C(=O)CC[C@@H]4C[C@@H]3[C@H]2C[C@H]1C,.,.,.,.,-25%,.
CC(C)Cn1c([N+](=O)[O-])nc2c1c(=O)[nH]c(=O)n2C,.,-53%,-5,2%[57.1 µM],-12%,-3%
CCOC(=O)C1CCCN(c2ccc(NC(=O)c3snc4c(=O)[nH]c(C)nc34)cc2)C1 (stereo not given),3%,26%[57.1 µM],3,6%[57.1 µM],2.5µM*,-1%
NC(=O)C1CCN(C2=C(Cl)C(=O)c3ccccc3C2=O)CC1,?,1µM*,-17,-15%,-15%,-10%
CC(=O)Nc1cccc(C(=O)Nc2cccc(S(=O)(=O)NCc3ccco3)c2)c1,.,8%,11,-3%,-1%,-5%
Cc1ccc(NC(=O)/C(=C\c2ccco2)NC(=O)c2ccco2)cc1,13%,?,-8,-4%[57.1 µM],-5%,57%
Cc1ccc(N2CCN(S(=O)(=O)c3ccc4c(c3)CC(=O)N4)CC2)cc1,.,.,.,.,.,21%[230 µM]
